Assay [1] can be described thus: Nuclear factor erythroid 2-related factor 2/antioxidant responsive element (Nrf2/ARE) small molecule agonists: qHTS cell viability counter screen in human keratinocytes (AID 1919968; active = well fitted curve in the direction sought with a large enough effect in the repeat runs; an effect the other way counts as inactive or inconclusive; note: nearly all actives have a fitted effect of over 55% in size). Summed up:
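Viability counter-screen: KeratinoSens reporter cells, DMSO-delivered compounds, 23 h at 37 C, CellTiter-Fluor fluorescence.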
In general terms: In qHTS, concentration-response curves come from the screen itself.

A short description of assay [2]: Nuclear factor erythroid 2-related factor 2/antioxidant responsive element (Nrf2/ARE) small molecule agonists: luciferase reporter gene qHTS assay in human keratinocytes (AID 1919969). Note: nearly all actives have a fitted effect of over 35% in size. Note: potency is the fitted concentration of half-maximal effect. On the technique in general: In a reporter assay the amount or activity of a reporter protein is the signal.
In assay [3] the target is Gonadotropin-releasing hormone receptor (Homo sapiens) (UniProt P30968). The assay is described as follows: Human gonadotropin-releasing hormone receptor (GnRHR) small molecule agonists, calcium flux assay in GnRHR-HEK293 cells (AID 1920063). Note: nearly all actives have a fitted effect of over 35% in size. Summed up:
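Tox21-format agonist screen using human GnRHR-expressing HEK293 cells and a fluorescent calcium dye; kinetic 3-min fluorescence reading after compound addition, 15-point concentration series run in triplicate.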
(Calcium assays in cells follow changes in intracellular calcium, usually with a dye or a luminescent sensor.)

Assay [4] deals with KiSS-1 receptor (Homo sapiens) (UniProt Q969F8). Kind of assay: Human kisspeptin (KISS1R) small molecule agonists, calcium flux assay in KISS1R-HEK293 cells (AID 1920064; active = well fitted curve in the direction sought with a large enough effect in the repeat runs; an effect the other way counts as inactive or inconclusive). In outline: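 Intracellular calcium mobilization in KISS1R-HEK293 cells was recorded by fluorescence (Ex/Em 480/540) for 3 min following compound addition to cells pre-loaded 1 h with calcium dye.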
Chain of KiSS-1 receptor (Homo sapiens) (Q969F8 whole entry, looked up): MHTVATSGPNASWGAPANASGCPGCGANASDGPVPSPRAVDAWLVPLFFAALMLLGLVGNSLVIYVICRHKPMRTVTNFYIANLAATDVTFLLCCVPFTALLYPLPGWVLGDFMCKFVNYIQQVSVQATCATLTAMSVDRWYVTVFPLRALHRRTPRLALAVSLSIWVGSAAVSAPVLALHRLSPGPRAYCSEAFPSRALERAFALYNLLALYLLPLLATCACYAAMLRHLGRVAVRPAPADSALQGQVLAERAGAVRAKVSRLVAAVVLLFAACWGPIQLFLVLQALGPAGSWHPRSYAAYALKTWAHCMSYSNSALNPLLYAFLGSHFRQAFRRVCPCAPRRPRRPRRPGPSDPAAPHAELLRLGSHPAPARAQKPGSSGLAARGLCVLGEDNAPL
Assay [5] is described as follows: p53 small molecule agonists, cell-based qHTS assay with human liver microsomes (AID 1963577). In outline: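 Compounds act here after metabolic activation: human liver microsomes and NADPH, both at 0.5 mg/mL final, were co-added to p53RE-bla cells. Incubation ran 16 h at 37 C, followed by LiveBLAzer detection.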
Assay [6] is described as follows: p53 small molecule agonists, cell-based qHTS assay with rat liver microsomes (AID 1963578). Summed up: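 Read-out is beta-lactamase reporter fluorescence (LiveBLAzer, 2 h, room temperature, dark) in p53RE-bla cells treated 16 h at 37 C with compound, rat liver microsomes and NADPH, both 0.5 mg/mL final.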
Assay [7] is described as follows: p53 small molecule agonists, cell-based qHTS assay with human liver microsomes: qHTS cell viability counter screen (AID 1963579). Note: nearly all actives have a fitted effect of over 45% in size. Summed up: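 Cells carrying the p53 response-element beta-lactamase reporter are treated for 16 h at 37 C with test compounds in the presence of human liver microsomes and NADPH (both 0.5 mg/mL final); ATP-based CellTiter-Glo luminescence then reports viability.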

Assay [8] in a line: p53 small molecule agonists, cell-based qHTS assay with rat liver microsomes: qHTS cell viability counter screen (AID 1963580). Note: nearly all actives have a fitted effect of over 45% in size. Summed up:
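In HCT-116 cells carrying a p53 response element-bla reporter, compounds were metabolically activated in situ by rat liver microsomes with NADPH over 16 h. Cell ATP content then served as the cytotoxicity measure.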

A short description of assay [9]: p53 small molecule agonists, cell-based qHTS assay: qHTS cell viability counter screen (AID 1963581). Note: nearly all actives have a fitted effect of over 45% in size. Summed up: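 Compounds are pinned onto HCT-116 p53RE-bla cells and left 16 h at 37 C. Following the reporter FRET read, ATP is quantified by CellTiter-Glo luminescence after 30 min at room temperature.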
A short description of assay [10]: p53 small molecule agonists, cell-based qHTS assay (AID 1963582; active = well fitted activation curve with a large enough effect in the signal ratio in the repeat runs, not every such curve was filed as active; the % refers to the signal ratio). In outline:
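Agonist activity was scored from beta-lactamase FRET fluorescence in p53RE-bla cells treated 16 h at 37 C with compounds in DMSO, substrate incubation being 2 h at room temperature.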

Assay [11] deals with 5-hydroxytryptamine receptor 2A (Homo sapiens) (UniProt P28223). The assay is described as follows: 5-hydroxytryptamine receptor 2A (HTR2A) small molecule antagonists, cell-based qHTS assay (AID 1963586). Note: nearly all actives have a fitted effect of over 45% in size. In outline:
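Antagonist-mode intracellular calcium assay: DOI (4 nM) added after 5 min compound pre-incubation at room temperature to dye-loaded HTR2A-CHO cells. Fluorescence followed for 3 min, sampled every second.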

The target is the same in assay [12]. The assay is described as follows: 5-hydroxytryptamine receptor 2A (HTR2A) small molecule agonists, cell-based qHTS assay (AID 1963587). Note: nearly all actives have a fitted effect of over 30% in size. In outline: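 HTR2A-CHO cells, plated 18 h at 37 C/5% CO2, dye-loaded 1 h at 37 C; compounds in DMSO added by pin tool (agonist mode). Intracellular calcium flux read as kinetic fluorescence on FDSS over 2 min at 1 s intervals.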

The target in assay [13] is Muscarinic acetylcholine receptor M1 (Homo sapiens) (UniProt P11229). Kind of assay: Cholinergic receptor muscarinic 1 (CHRM1) small molecule antagonists, cell-based qHTS assay (AID 1963588). Note: nearly all actives have a fitted effect of over 40% in size. In outline:
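CHRM1-CHO calcium-flux assay, antagonist mode. Cells were seeded 18 h, dye-loaded 1 h at 37 C and given compound for 5 min at RT, then acetylcholine was added at 50nM. FDSS fluorescence was read 3 min; 15 concentrations, three runs.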

For assay [14] the target is unchanged. The assay is described as follows: Cholinergic receptor muscarinic 1 (CHRM1) small molecule agonists, cell-based qHTS assay (AID 1963589). Note: nearly all actives have a fitted effect of over 35% in size. In outline: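 Stable CHRM1-CHO cells (human receptor) were incubated 18 h, dye-loaded for 1 h at 37 C and exposed to test compounds for agonist activity, with calcium-dependent fluorescence followed kinetically.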
The nature of assay [15]: cAMP Responsive Elements (CRE) small molecule agonists, cell-based qHTS assay (AID 1963590). In outline:
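FRET-based beta-lactamase readout (LiveBLAzer B/G, 2 h RT) quantified CRE activation in HEK 293T CRE-bla cells after 3 h treatment with DMSO-dissolved compounds.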

Assay [16] in a line: cAMP Responsive Elements (CRE) small molecule antagonists, cell-based qHTS assay (AID 1963591; active = well fitted inhibition curve with a large enough effect in the signal ratio in the repeat runs, not every such curve was filed as active; the % refers to the signal ratio). In outline: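 qHTS in CRE-bla HEK 293T cells: compound in DMSO, then 0.25 uM NKH477 (final), 3 h at 37 °C/5% CO2; beta-lactamase FRET read-out after 2 h substrate incubation.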
In assay [17] the target is Beta-2 adrenergic receptor (Homo sapiens) (UniProt P07550). The assay is described as follows: Adrenergic beta2 receptor (ADRB2) small molecule antagonists, cell-based qHTS assay (AID 1963592). Note: series mostly up to about 92 µM; nearly all actives have a fitted effect of over 50% in size. In outline: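 Cells (CHO, stable ADRB2 overexpression) incubated 18-20hr at 37C; compounds added from DMSO; agonist mix (1nM isoproterenol, 100uM IBMX, 25uM Ro-20-1724) added; 0.5hr RT; d2-cAMP and anti-cAMP-cryptate added; 1hr RT; 665/615 nm read.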
Chain of Beta-2 adrenergic receptor (Homo sapiens) (P07550 whole entry, looked up): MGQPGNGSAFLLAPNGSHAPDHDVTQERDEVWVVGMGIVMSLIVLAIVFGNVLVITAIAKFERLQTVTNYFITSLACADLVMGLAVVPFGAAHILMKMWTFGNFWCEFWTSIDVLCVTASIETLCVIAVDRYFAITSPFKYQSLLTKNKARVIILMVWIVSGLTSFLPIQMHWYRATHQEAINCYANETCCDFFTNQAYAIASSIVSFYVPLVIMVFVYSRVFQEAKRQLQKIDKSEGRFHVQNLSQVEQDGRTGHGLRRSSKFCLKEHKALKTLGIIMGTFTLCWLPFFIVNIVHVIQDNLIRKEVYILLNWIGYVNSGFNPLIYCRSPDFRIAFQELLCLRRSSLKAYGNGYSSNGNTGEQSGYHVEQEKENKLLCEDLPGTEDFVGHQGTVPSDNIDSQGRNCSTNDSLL

Assay [18] has as its target D(2) dopamine receptor (Homo sapiens) (UniProt P14416). The assay is described as follows: Dopamine D2 receptor (DRD2) small molecule agonists, cell-based qHTS assay (AID 1963594). Note: nearly all actives have a fitted effect of over 35% in size. Summed up: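 HEK293 cells stably expressing DRD2 were cultured 24 h at 37 C, then given Ro20-1724 (0.1 mM final) and compounds for 10 min at room temperature. NKH477 (200nM) was then added for 30 min. cAMP was read by HTRF.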

Assay [19] has the same target. The assay is described as follows: Dopamine D2 receptor (DRD2) small molecule antagonists, cell-based qHTS assay (AID 1963595; active = well fitted inhibition curve with a large enough effect in the signal ratio in the repeat runs, with a control signal flat; the % refers to the signal ratio). Summed up: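 Stable D2 receptor HEK293 line, 24 h after seeding. Compound preincubated 10 min, then quinpirole (12 nM) with forskolin analogue NKH477 (200 nM), 30 min, room temperature. Detection by time-resolved FRET of cAMP.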
Assay [20] deals with Beta-2 adrenergic receptor (Homo sapiens) (UniProt P07550). Kind of assay: Adrenergic beta2 receptor (ADRB2) small molecule agonists, cell-based qHTS assay (AID 1963593).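 Note: CHO cells stably overexpressing human ADRB2.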 Summed up: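 CHO cells stably over-expressing ADRB2 were plated overnight at 37C, then dosed with compounds plus a stimulation mix containing 100uM IBMX and 25uM Ro-20-1724 for 0.5hr at room temperature. cAMP was measured by HTRF competition, 1hr.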

The record followed here is PubChem BioAssay (Tox21).

Values without a mark were called inactive. Records with an inconclusive call do not appear. Activity calls are given as the source filed them. Unless noted, calls come from the whole dose curve.

Chain of 5-hydroxytryptamine receptor 2A (Homo sapiens) (P28223 whole entry, looked up): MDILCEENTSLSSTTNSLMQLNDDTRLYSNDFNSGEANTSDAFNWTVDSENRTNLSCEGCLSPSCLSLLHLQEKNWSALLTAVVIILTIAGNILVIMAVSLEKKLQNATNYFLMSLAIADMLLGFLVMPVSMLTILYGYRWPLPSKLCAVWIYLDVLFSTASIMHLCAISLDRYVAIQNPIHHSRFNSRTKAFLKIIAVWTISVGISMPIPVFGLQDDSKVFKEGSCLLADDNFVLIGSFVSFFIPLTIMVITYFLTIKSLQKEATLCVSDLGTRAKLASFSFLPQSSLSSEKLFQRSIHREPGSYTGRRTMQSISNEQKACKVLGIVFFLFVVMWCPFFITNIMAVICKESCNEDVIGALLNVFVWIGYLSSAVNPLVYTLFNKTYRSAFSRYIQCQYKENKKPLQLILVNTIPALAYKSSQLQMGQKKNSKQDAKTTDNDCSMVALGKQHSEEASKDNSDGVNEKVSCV
Chain of D(2) dopamine receptor (Homo sapiens) (P14416 whole entry, looked up): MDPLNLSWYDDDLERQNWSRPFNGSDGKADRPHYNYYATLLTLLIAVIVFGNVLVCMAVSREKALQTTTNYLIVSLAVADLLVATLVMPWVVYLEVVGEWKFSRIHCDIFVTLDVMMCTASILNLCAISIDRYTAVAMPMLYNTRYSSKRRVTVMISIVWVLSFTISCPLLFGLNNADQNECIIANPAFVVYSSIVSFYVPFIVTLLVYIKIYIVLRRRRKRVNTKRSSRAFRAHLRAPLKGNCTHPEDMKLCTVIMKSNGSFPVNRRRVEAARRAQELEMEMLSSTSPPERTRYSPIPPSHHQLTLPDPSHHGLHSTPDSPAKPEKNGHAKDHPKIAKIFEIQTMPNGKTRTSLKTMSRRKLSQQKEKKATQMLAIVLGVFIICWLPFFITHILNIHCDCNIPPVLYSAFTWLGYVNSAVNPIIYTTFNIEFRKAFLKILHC
Chain of Muscarinic acetylcholine receptor M1 (Homo sapiens) (P11229 whole entry, looked up): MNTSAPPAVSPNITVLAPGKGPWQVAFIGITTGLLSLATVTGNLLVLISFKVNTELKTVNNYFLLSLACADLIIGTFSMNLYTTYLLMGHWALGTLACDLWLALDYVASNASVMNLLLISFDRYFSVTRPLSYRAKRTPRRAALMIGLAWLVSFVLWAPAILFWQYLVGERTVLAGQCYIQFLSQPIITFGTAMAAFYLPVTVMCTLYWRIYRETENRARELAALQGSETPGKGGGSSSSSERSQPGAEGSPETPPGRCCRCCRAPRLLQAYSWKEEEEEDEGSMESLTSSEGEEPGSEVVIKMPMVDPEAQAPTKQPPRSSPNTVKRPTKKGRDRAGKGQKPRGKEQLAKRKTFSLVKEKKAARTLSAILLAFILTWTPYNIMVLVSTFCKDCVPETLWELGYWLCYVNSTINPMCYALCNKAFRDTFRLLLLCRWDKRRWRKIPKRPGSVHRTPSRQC
Chain of Gonadotropin-releasing hormone receptor (Homo sapiens) (P30968 whole entry, looked up): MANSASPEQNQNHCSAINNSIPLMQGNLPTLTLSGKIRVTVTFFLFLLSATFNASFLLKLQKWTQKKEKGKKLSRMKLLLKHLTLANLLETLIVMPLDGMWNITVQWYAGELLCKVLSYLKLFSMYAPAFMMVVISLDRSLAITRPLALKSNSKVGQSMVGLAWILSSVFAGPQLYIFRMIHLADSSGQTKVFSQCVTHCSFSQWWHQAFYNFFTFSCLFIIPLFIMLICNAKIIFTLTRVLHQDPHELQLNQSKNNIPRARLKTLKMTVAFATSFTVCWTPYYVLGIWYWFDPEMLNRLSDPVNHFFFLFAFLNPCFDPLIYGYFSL

For `CCC(C)(CCC(C)C)C(=O)[O][Sn]([CH3])([CH3])[O]C(=O)C(C)(CC)CCC(C)C` (configuration not stated), the Potency entry in assay [1], in assay [3], in [5], in assay [6], in [7] and in assay [8] was “inactive” in each case. Further, the Potency entry in assay [9], in assay [10], in [11], in assay [12], in assay [13] and in assay [14] was “inactive” throughout. In addition, the Potency result in assay [15], in assay [16], in [17], in assay [18] and in assay [19] was “inactive” throughout. Also, the Potency in [2] was 30.6 µM (active). Further, the result in [4] was inactive.
In the case of `Cc1cc(-c2ccccc2)nnc1NCCN1CCOCC1`, the Potency result in assay [1], in assay [2], in assay [3], in assay [5], in assay [6] and in assay [7] was “inactive” each time. The Potency entry in assay [8], in assay [9], in [10], in assay [11], in assay [12] and in assay [13] was “inactive” throughout. Besides, the Potency entry in assay [14], in assay [15], in assay [16], in [17], in assay [18] and in assay [19] was “inactive” each time. Further, the outcome in assay [4] was inactive.
`C#C[C@]1(OC(C)=O)CC[C@H]2[C@@H]3CCC4=C[C@@H](OC(C)=O)CC[C@@H]4[C@H]3CC[C@@]21C`: the Potency result in assay [1], in assay [2], in [3], in [5], in assay [6] and in [7] was “inactive” each time. In addition, the Potency entry in assay [8], in assay [9], in [10], in [15], in assay [17] and in [18] was “inactive” in each case. Further, the Potency entry in [19] is “inactive”. For the same molecule, the result in [4] was inactive.
`CCC(C(=O)O)c1ccc(N2Cc3ccccc3C2=O)cc1` (configuration not stated): the Potency result in [1], in [2], in [3], in [5], in assay [7] and in assay [9] was “inactive” throughout. For the same molecule, the Potency result in assay [11], in assay [12], in [13], in assay [14], in assay [17] and in assay [20] was “inactive” throughout. The Potency entry in [18] and in assay [19] was “inactive” each time. Also, the outcome in assay [4] was inactive.
Consider `CCOC(=O)c1ccccc1O`, for which the Potency result in assay [1], in [2], in assay [3], in [5], in assay [6] and in assay [7] was “inactive” throughout. Moreover, the Potency result in assay [8], in [10], in assay [11], in [12], in [13] and in assay [14] was “inactive” throughout. For the same molecule, the Potency result in assay [15], in assay [17], in [20], in assay [18] and in [19] was “inactive” in each case. Further, in assay [4], the outcome was inactive.
On to `CCOc1nc(F)cc2nc(S(=O)(=O)Nc3c(Cl)cccc3C(=O)OC)nn12`, for which the Potency entry in assay [1], in assay [2], in [3], in assay [5], in [6] and in assay [7] was “inactive” each time. Also, the Potency result in assay [11], in assay [12], in assay [14], in assay [16], in assay [17] and in assay [18] was “inactive” throughout. The Potency entry in assay [19] is “inactive”. Besides, the result in [4] was inactive.
`N#CSCC(=O)O`: the Potency entry in assay [1], in [2], in assay [3], in assay [5], in assay [7] and in assay [8] was “inactive” each time. Also, the Potency entry in assay [9], in [10], in assay [11], in assay [12], in assay [13] and in assay [14] was “inactive” in each case. Also, the Potency result in assay [15], in [16], in assay [17], in assay [18] and in assay [19] was “inactive” in each case. Moreover, the outcome in assay [4] was inactive.
